Test results published in the supplement of paper PMC10849652.
Of roughly 8,800 targets only a part is listed; those with a hit were picked by preference. About 0.5% of all pairs of compound and target were hits. Values without a mark were called inactive.

Key:
Assay in all cases: log2 fold change, soluble protein after heating vs DMSO (PISA); higher = thermal stabilisation; K562 lysate, 10 uM; active = over 0.2 and 3.5 SD of the protein, either way, in both replicates (recomputed)
erlotinib = compound: C#Cc1cccc(Nc2ncnc3cc(OCCOC)c(OCCOC)cc23)c1 [erlotinib]
Method in brief: (§1)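 Log-two fold change in thermal stability relative to solvent controls is reported from duplicates. For each sample, crude K562 extract from dounce-homogenised pellets in PBS pH 7.4 with 1 mM MgCl2, at 1 mg/mL protein, was treated with 10 μM compound for 30 min. Aliquots heated for 3 min across 48°C-58°C were pooled, brought to 0.5% NP-40 at 4°C and cleared at 21,000xg for 90 min. The supernatant was quantified by TMTpro 16plex LC-MS/MS with channel sums equalised.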

[1] = compound: C/C(=N\NC(=O)C1=CC(=CC=C1)S(=O)(=O)N2CCOCC2)/C3=C(C=CC(=C3)Cl)O
Method in brief: as §1

[2] = compound: C1=CC(=CC=C1C2=NC3=C(N2)C=C(C=C3)C(=O)N)OC4=CC=C(C=C4)Cl
Method in brief: as §1

[3] = compound: C1=CC2=C(C=CC(=C2)/C=C\3/C(=O)NC(=NCC4=CC=CS4)S3)N=C1
Method in brief: as §1

[4] = compound: C1=CC=C(C=C1)C2=NC(=C(N2)C3=CC=NC=C3)C4=CC(=C(C=C4)Cl)O
Method in brief: as §1

[5] = compound: C1=CC=C2C(=C1)C3=NNC4=CC=CC(=C43)C2=O
Method in brief: as §1

[6] = compound: C1CCN(C1)C(=O)NC2=CC=CC(=C2)NC3=NC=C(C(=N3)NCCC4=CN=CN4)Br
Method in brief: as §1

[7] = compound: C1CN(CCC1(CC2=CC=C(C=C2)Cl)N)C3=NC=NC4=C3C=CN4
Method in brief: as §1

IRAK-1-4 Inhibitor I = compound: C1COCCN1CCN2C3=CC=CC=C3N=C2NC(=O)C4=CC(=CC=C4)[N+](=O)[O-] [IRAK-1-4 Inhibitor I]
Method in brief: as §1

[8] = compound: CC(=O)c1cnc2ccc(-c3cc(Cl)c(O)c(Cl)c3)nc2c1N[C@H]1CC[C@H](CN(C)C)CC1
Method in brief: as §1

ralimetinib = compound: CC(C)(C)Cn1c(N)nc2ccc(-c3[nH]c(C(C)(C)C)nc3-c3ccc(F)cc3)nc21 [ralimetinib]
Method in brief: as §1

[9] = compound: CC(C)(O)CC(=O)NCCn1ccc2ncnc(Nc3ccc(Oc4cccc(C(F)(F)F)c4)c(Cl)c3)c21
Method in brief: as §1

[10] = compound: CC(C)C1=C2N=C(C=C(N2N=C1)NCC3=CC=CC=C3)NCCCCCCN
Method in brief: as §1

[11] = compound: CC1=C(C2=C(C=C1)C(=O)C3=CC=CC=C3N2CCCN)C
Method in brief: as §1

[12] = compound: CC1=C(C=C(C=C1)NC(=O)C2=CC(=CC=C2)C(C)(C)C#N)NC3=CC4=C(C=C3)N=CN(C4=O)C
Method in brief: as §1

[13] = compound: CC1=C(C=C(C=C1)NC(=O)C2=CC(=CC=C2)N(C)C)NC(=O)C3=CC=C(C=C3)O
Method in brief: as §1

[14] = compound: CC1=CC=C(C=C1)SC2=C3C=C(SC3=CN=C2)C(=O)N
Method in brief: as §1

[15] = compound: CC1=C(C(CC(=O)N1)C2=CC=C(C=C2)C(F)(F)F)C(=O)NC3=C(C=C4C(=C3)C=NN4)F
Method in brief: as §1

[16] = compound: C1=CC2=NC=CN=C2C=C1/C=C/3\C(=O)NC(=O)S3
Method in brief: as §1

ibrutinib = compound: C=CC(=O)N1CCC[C@@H](n2nc(-c3ccc(Oc4ccccc4)cc3)c3c(N)ncnc32)C1 [ibrutinib]
Method in brief: as §1

Chain of UniProt Q6P3S1 (Q6P3S1 whole entry, looked up): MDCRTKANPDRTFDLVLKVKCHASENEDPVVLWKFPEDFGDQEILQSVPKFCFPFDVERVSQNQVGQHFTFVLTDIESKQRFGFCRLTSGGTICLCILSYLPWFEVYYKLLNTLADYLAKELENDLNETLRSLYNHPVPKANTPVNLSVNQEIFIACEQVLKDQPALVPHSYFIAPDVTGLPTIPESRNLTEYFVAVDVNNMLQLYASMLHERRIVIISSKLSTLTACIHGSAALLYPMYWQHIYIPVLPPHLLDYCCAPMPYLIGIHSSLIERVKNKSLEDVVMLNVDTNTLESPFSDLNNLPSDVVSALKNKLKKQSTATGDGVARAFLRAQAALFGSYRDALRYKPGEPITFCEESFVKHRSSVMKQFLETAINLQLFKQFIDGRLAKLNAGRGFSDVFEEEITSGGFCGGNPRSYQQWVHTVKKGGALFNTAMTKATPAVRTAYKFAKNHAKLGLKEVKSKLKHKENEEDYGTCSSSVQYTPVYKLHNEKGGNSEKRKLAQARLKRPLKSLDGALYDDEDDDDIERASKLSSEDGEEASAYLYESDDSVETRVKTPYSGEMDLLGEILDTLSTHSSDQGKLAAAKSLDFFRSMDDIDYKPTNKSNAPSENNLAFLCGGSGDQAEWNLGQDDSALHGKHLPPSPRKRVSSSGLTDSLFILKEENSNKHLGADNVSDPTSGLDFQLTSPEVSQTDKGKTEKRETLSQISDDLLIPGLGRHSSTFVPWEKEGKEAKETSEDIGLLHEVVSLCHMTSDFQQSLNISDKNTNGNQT
Chain of UniProt P51530 (P51530 whole entry, looked up): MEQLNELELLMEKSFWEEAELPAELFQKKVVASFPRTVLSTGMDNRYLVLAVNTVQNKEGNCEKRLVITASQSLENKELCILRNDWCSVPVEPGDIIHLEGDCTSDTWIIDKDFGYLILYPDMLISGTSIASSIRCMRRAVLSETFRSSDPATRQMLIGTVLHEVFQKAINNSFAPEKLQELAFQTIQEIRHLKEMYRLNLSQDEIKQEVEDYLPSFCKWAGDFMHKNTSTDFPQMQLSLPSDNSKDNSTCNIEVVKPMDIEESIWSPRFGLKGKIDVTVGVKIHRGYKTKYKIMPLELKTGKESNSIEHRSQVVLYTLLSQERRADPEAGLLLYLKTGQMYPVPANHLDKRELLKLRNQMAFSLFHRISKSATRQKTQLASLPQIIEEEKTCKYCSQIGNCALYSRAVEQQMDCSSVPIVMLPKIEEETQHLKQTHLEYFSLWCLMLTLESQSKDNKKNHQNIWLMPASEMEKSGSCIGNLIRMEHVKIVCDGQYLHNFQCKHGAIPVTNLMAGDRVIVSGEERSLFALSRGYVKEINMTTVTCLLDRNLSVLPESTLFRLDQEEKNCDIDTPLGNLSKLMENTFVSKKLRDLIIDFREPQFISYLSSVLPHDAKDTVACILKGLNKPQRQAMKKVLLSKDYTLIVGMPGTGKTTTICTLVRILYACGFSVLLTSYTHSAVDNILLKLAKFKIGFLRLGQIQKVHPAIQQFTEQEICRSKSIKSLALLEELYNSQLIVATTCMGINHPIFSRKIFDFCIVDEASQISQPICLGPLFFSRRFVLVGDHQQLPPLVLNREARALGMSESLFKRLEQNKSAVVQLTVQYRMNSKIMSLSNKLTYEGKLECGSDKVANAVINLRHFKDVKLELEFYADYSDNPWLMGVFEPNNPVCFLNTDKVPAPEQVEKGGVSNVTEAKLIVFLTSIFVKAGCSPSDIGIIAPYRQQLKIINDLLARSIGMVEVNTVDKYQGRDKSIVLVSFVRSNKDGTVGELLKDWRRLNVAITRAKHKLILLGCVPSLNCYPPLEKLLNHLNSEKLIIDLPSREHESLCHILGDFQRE
Chain of UniProt Q9Y2V7 (Q9Y2V7 whole entry, looked up): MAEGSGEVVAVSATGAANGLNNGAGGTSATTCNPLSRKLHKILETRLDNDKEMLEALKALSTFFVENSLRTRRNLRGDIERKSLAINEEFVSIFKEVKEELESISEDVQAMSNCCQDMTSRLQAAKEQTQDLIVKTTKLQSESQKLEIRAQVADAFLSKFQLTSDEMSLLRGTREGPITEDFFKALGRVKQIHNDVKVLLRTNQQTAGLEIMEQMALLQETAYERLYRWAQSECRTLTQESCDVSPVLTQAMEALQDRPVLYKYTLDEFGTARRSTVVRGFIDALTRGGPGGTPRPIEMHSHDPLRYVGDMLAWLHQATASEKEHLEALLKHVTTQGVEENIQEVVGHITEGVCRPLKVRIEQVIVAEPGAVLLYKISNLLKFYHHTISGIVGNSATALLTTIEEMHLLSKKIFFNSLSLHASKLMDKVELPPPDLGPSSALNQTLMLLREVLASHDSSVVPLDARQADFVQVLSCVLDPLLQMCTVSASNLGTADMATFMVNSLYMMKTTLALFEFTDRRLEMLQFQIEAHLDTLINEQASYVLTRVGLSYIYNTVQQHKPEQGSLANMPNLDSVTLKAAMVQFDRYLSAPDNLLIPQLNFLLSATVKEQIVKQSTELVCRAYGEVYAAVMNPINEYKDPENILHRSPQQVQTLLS
Chain of UniProt O75153 (O75153 whole entry, looked up): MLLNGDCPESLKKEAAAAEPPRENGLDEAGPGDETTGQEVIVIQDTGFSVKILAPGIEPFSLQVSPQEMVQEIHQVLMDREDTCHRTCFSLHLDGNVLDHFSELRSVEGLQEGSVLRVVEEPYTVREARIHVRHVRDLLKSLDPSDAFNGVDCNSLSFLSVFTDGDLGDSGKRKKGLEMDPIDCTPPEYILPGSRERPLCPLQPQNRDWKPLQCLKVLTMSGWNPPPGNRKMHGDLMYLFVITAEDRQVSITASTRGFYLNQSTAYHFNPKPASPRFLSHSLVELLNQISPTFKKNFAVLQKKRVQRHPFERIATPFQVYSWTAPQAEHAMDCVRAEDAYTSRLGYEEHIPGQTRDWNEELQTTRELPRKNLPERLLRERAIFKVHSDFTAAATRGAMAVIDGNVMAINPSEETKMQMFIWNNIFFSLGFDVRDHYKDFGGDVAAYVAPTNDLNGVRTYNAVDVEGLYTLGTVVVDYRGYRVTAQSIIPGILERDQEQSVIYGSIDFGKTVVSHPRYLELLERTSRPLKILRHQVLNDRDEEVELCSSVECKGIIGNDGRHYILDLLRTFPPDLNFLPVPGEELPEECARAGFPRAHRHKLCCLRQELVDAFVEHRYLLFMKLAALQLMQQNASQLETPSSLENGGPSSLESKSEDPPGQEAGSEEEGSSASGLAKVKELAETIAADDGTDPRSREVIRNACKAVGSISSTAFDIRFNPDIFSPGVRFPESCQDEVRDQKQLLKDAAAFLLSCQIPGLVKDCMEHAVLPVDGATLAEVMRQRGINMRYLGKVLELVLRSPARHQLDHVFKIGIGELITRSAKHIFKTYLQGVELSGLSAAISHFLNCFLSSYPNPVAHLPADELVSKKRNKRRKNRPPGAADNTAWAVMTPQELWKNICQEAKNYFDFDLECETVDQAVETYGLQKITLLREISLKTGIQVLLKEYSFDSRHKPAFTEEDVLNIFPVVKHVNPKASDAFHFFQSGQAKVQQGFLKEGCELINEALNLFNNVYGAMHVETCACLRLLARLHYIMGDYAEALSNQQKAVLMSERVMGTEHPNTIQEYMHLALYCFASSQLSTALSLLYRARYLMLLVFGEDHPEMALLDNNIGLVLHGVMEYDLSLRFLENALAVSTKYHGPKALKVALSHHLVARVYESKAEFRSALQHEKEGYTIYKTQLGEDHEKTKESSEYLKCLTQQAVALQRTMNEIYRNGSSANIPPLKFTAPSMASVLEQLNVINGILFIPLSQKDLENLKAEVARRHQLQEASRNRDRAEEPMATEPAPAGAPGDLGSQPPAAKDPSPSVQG
Chain of UniProt Q8IWV2 (Q8IWV2 whole entry, looked up): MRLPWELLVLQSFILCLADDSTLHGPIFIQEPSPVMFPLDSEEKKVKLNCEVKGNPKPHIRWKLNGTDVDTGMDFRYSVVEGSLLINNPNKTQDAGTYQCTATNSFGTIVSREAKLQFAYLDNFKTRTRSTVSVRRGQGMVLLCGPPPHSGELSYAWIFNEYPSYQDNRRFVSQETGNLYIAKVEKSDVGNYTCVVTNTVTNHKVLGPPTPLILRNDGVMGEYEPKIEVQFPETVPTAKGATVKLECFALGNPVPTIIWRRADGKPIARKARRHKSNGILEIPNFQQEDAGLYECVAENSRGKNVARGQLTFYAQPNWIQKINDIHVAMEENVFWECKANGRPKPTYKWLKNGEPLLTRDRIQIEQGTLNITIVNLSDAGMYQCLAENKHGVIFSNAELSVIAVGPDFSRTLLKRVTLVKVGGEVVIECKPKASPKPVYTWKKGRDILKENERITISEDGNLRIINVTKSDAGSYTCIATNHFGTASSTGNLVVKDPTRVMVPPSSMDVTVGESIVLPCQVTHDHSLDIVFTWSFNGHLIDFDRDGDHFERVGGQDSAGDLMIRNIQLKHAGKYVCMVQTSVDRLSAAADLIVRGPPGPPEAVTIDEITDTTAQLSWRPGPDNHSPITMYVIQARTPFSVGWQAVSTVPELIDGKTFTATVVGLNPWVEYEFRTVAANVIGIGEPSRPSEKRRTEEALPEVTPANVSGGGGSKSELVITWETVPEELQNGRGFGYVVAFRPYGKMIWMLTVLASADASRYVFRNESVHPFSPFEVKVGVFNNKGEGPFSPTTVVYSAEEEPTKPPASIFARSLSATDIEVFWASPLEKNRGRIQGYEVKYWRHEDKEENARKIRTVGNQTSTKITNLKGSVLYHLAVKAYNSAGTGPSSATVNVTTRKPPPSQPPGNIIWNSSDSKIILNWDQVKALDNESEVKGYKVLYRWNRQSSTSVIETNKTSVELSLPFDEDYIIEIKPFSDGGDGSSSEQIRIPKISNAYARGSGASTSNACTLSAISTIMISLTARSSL
Chain of UniProt Q6P3W2 (Q6P3W2 whole entry, looked up): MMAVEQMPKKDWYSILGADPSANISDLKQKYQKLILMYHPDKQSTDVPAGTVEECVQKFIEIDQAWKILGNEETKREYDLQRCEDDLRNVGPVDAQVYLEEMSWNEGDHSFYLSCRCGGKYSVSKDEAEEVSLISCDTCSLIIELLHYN
Chain of UniProt P04080 (P04080 whole entry, looked up): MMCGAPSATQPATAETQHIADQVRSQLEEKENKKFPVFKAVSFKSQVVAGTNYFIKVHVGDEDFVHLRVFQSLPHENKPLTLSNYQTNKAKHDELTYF

| Target | log2 fold change (erlotinib) | log2 fold change [1] | log2 fold change [2] | log2 fold change [3] | log2 fold change [4] | log2 fold change [5] | log2 fold change [6] | log2 fold change [7] | log2 fold change (IRAK-1-4 Inhibitor I) | log2 fold change [8] | log2 fold change (ralimetinib) | log2 fold change [9] | log2 fold change [10] | log2 fold change [11] | log2 fold change [12] | log2 fold change [13] | log2 fold change [14] | log2 fold change [15] | log2 fold change [16] | log2 fold change (ibrutinib) |
| --- | --- | --- | --- | --- | --- | --- | --- | --- | --- | --- | --- | --- | --- | --- | --- | --- | --- | --- | --- | --- |
| CUX1 isoform 2 (UniProt Q13948) | -0.029 | -0.003 | -0.229 | 0.034 | -0.011 | 0.02 | -0.015 | -0.008 | 0.029 | 0.07 | -0.069 | 0.052 | -0.16 | -0.027 | 0.385 | 0.043 | -0.086 | – | – | – |
| COX7B (UniProt P24311) | -0.024 | 0.026 | 0.009 | -0.011 | -0.003 | 0.022 | -0.085 | 0.022 | 0.025 | -0.016 | 0.014 | -0.09 | 0.008 | -0.144 | 0.018 | 0.039 | 0.02 | -0.046 | – | – |
| DNAH5 (UniProt Q8TE73) | -0.006 | -0.008 | 0 | -0.024 | 0.004 | -0.056 | – | – | -0.015 | -0.009 | -0.045 | -0.138 | 0.076 | 0.014 | – | 0.019 | 0.086 | 0.062 | 0.015 | -0.064 |
| DNAJC24 (UniProt Q6P3W2) | 0.034 | -0.069 | 0.021 | 0.011 | 0.016 | 0.081 | 0.01 | 0.01 | -0.055 | -0.12 | -0.052 | 0.113 | -0.067 | 0.064 | 0.031 | 0.047 | 0.064 | -0.048 | – | – |
| DNA2 (UniProt P51530) | -0.019 | 0.071 | -0.054 | -0.163 | -0.032 | 0.044 | 0.027 | 0.077 | -0.033 | – | 0.016 | 0.029 | -0.06 | 0.002 | -0.02 | 0.001 | – | -0.007 | – | – |
| CSTB (UniProt P04080) | -0.024 | 0.054 | -0.016 | 0.018 | -0.028 | 0.031 | -0.015 | 0.031 | 0.082 | -0.047 | 0.03 | -0.065 | 0.019 | 0.037 | 0.121 | 0.009 | 0.021 | -0.059 | 0.004 | 0.017 |
| CLUH, A0A494C0R8 | 0.077 | -0.023 | -0.041 | 0.02 | 0 | -0.114 | 0.05 | -0.063 | 0.008 | 0.138 | 0.053 | -0.043 | 0.002 | 0 | 0.016 | -0.035 | 0.029 | -0.128 | 0.225 | – |
| DENND1B (UniProt Q6P3S1) | -0.08 | 0.153 | -0.13 | 0.04 | 0.019 | 0.007 | – | – | 0.014 | -0.034 | -0.039 | -0.114 | -0.087 | 0.174 | 0.031 | -0.003 | 0.011 | 0.151 | 0.19 | 0.405 |
| CLASP2 isoform 3 (UniProt O75122) | 0.032 | -0.014 | -0.022 | -0.032 | 0 | -0.024 | -0.024 | 0.057 | -0.012 | 0.004 | 0.019 | -0.014 | 0.025 | -0.008 | 0.023 | 0.042 | 0.004 | 0.019 | -0.018 | – |
| DBF4 (UniProt Q9UBU7) | 0.03 | 0.056 | 0.005 | -0.033 | 0.098 | -0.058 | -0.068 | -0.022 | 0.04 | – | -0.048 | -0.017 | -0.01 | -0.058 | -0.012 | -0.042 | – | -0.062 | -0.342 (active) | -0.06 |
| DPY19L3 (UniProt Q6ZPD9) | -0.131 | 0.007 | -0.097 | 0.101 | – | -0.2 | 0.005 | 0.008 | – | 0.012 | – | – | -0.224 | – | 0.047 | – | -0.017 | – | 0.211 | -0.111 |
| DENND4A isoform 2 (UniProt Q7Z401) | 0.023 | -0.021 | -0.015 | 0.007 | 0.002 | -0.041 | 0.002 | 0.012 | 0.017 | -0.089 | 0.018 | -0.028 | 0.017 | 0.026 | 0.029 | 0.023 | -0.009 | 0.006 | -0.045 | 0 |
| COG6 (UniProt Q9Y2V7) | -0.059 | 0.153 | -0.074 | -0.07 | 0.015 | 0.024 | 0.008 | 0.077 | 0.006 | 0.005 | 0.016 | -0.059 | -0.028 | 0.016 | 0.004 | 0.033 | 0.021 | -0.017 | -0.008 | -0.003 |
| CLUH (UniProt O75153) | -0.011 | 0.018 | -0.006 | 0.051 | -0.013 | -0.014 | -0.009 | -0.005 | -0.007 | 0.093 | 0.008 | -0.004 | -0.044 | 0 | -0.001 | 0.006 | 0.008 | -0.01 | 0.21 | – |
| DCP1A (UniProt Q9NPI6) | 0.038 | 0.025 | 0.03 | 0.004 | 0.014 | -0.033 | 0.013 | 0.012 | -0.045 | -0.016 | 0.004 | -0.042 | 0.025 | -0.02 | 0.046 | 0.011 | 0 | 0.013 | -0.03 | 0 |
| DDAH1 (UniProt O94760) | 0 | -0.008 | 0.006 | -0.027 | -0.006 | 0.035 | 0.032 | 0.051 | -0.016 | -0.016 | -0.037 | -0.045 | -0.001 | -0.441 (active) | 0.137 | -0.005 | -0.04 | – | – | – |
| CNTN4 (UniProt Q8IWV2) | 0.053 | 0.063 | 0.138 | -0.03 | 0.046 | -0.203 | -0.124 | 0.138 | 0.119 | -0.154 | -0.286 | -0.341 | 0.094 | – | 0.312 | -0.039 | -0.141 | -0.077 | 0.053 | -0.043 |
